Laboratory results reported in article PMC4336329 (PLoS ONE, 2015).
In all, about 310,000 compounds went through this assay and about 14,000 (4.5%) showed an effect of 50% or more. Effects have a minus sign here. The sample as a whole holds a higher share of strong results than the screen did.

target: human ether-à-go-go-related gene (hERG) potassium channel (human, UniProt Q12809); assay: primary screen, population patch clamp on CHO cells stably expressing hERG; higher = less effect of the substance
Sequence (Q12809 whole entry, looked up): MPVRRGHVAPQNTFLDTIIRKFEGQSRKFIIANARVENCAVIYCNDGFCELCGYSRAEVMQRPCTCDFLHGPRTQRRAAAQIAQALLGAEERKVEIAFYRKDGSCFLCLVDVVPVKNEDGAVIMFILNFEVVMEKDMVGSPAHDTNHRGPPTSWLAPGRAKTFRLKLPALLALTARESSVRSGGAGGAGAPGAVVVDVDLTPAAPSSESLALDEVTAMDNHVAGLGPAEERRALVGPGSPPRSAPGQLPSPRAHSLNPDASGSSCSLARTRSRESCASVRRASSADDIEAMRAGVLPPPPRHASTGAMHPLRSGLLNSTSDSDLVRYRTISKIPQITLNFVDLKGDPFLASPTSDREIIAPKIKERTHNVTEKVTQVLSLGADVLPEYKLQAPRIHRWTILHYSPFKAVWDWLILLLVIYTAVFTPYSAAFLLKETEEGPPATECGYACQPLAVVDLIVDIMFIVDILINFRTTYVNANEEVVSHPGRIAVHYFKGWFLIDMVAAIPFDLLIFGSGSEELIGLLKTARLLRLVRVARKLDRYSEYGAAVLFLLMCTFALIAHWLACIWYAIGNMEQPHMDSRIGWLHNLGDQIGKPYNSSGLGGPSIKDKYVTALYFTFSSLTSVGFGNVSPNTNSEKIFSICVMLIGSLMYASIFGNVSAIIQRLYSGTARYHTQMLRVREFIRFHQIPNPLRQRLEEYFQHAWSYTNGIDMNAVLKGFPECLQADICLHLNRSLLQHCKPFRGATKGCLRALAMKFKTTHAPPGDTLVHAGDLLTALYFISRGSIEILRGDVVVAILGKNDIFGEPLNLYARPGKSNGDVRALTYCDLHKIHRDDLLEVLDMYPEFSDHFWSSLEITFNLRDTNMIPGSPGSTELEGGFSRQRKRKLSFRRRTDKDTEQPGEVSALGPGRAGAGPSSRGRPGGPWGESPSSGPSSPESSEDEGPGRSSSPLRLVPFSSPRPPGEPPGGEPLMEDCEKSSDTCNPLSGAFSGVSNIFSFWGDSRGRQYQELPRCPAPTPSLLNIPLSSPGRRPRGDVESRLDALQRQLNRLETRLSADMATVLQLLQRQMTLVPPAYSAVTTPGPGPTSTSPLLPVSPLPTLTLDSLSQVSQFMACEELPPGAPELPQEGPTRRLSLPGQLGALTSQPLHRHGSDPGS
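Further: peak tail current of the secondary pulse compared with the same well before compound.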

SMILES | hERG current change (%, negative = inhibition) at 10uM [%]
CC1(c2nnc(Cc3ccccc3)o2)CC(c2ccc([N+](=O)[O-])cc2)=NO1 (stereo not shown) | -63.2
CCOC(=O)N1CCC(NC(=O)C2CCCN(c3nc4ccccc4o3)C2)CC1 (stereo not shown) | -28.4
CCN(CC)CCCNc1nc2ccccc2c2nc(-c3ccncc3)nn12 | -56.6
COc1ccc(N2C(=O)CSCC2=O)cc1OC | 8.4
COc1ccc(Cl)cc1S(=O)(=O)N(C)CC(=O)NCc1ccccn1 | 17.8
O=C(COc1ccc(C(=O)O)cc1)Nc1cccc(C(F)(F)F)c1 | 22.5
COc1ccc(CNCC(O)(c2ccc(F)cc2)c2ccc(F)cc2)cc1 | -67.3
COc1ccccc1NS(=O)(=O)c1ccc(Cl)c(NC(=O)c2sc3cc(Cl)ccc3c2Cl)c1 | 22.1
COc1ccc(CN(C)CC(O)COc2ccc(C(=O)c3ccccc3)cc2)c(OC)c1OC (stereo not shown) | -63.7
O=C(c1ccco1)N1CCN(Cc2nnc(-c3ccccc3F)o2)CC1 | 9.67
O=C(OCC(=O)c1ccc([N+](=O)[O-])cc1)/C(=C\c1ccc(Cl)cc1)NC(=O)c1ccccc1 | -64.4
Cc1cc(=O)oc(C)c1C(=O)NCc1ccc(F)cc1 | -15.9
CC(C)(C)c1ccc(-n2ncc3c2CCCC3NC(=O)C2(C(N)=O)CC2)cc1 (stereo not shown) | -29.1
O=C(NCCCn1ccnc1)/C(=C/c1ccco1)NC(=O)c1ccco1 | -45.6
O=C(O)CCC(NS(=O)(=O)c1ccc(N2CCCC2=O)cc1)C(=O)O (stereo not shown) | -7.11
O=C(Nc1ccc(N2CCCCC2)cc1)c1cc(S(=O)(=O)N2CCOCC2)ccc1F | -9.76
CCc1ccc(NC(=O)C(=O)NCCN2CCN(S(C)(=O)=O)CC2)cc1 | 20.5
CCOC(=O)c1c(C)[nH]c(C(=O)N/N=C/c2cc([N+](=O)[O-])ccc2O)c1C | 33.7
CCCCCCCC(=O)Nc1cc(C(=O)NCc2ccc(C)cc2)ccc1N1CCC2(CC1)CC(c1cccc(Br)c1)=NO2 | 2.8
Cc1ccc(S(=O)(=O)NCC2CCC(C(=O)NCCCN3CCOCC3)CC2)cc1 (stereo not shown) | 10.8
CCc1ccc2[nH]c(=O)c(CN(CCN3CCOCC3)C(=O)Nc3ccccc3F)cc2c1 | -23.1

SMILES | hERG current change (%, negative = inhibition) at 10uM [%]
O=C(COc1ccc2ccccc2c1)Nc1ccc2c3c(cccc13)CC2 | 3.91
COCC(=O)N1CCC(Oc2ccc(C(=O)N3CCCCCCC3)cc2)CC1 | 22.7
Cc1ccc(S(=O)(=O)N2CCN(Cc3ccccc3C(F)(F)F)CC2)cc1 | -5.53
COc1ccc(Cl)cc1C(=O)NCC(c1ccco1)N1CCCC1 (stereo not shown) | -44.5
COc1ccc(N2CCN(C(=O)c3ccc(CNS(=O)(=O)c4ccc(C)cc4)cc3)CC2)cc1 | 13.9
CCOC(=O)c1cc(C#N)c(N2CCCC2)nc1-c1ccccc1 | -7.5
NC(=O)CSc1n[nH]c(-c2ccco2)n1 | 24
COc1ccc2cc(C(c3nnnn3C3CCCC3)N3CCOCC3)c3nnnn3c2c1 (stereo not shown) | -51.7
Cc1ccn2cc(-c3cccc(NC(=O)c4cccs4)c3)nc2c1 | -48.7
Cn1cc(CN2CCCC(CNS(=O)(=O)c3cccc4cccnc34)C2)cn1 (stereo not shown) | 5.77
O=C1CC(c2ccco2)CC(O)=C1C=NCCN1CCN(C(=O)Nc2ccc(Cl)cc2)CC1 (stereo not shown) | -66.4
Cc1sc(NC(=O)C2=COCCO2)nc1-c1ccc(Cl)cc1 | 13
COc1ccc(-c2cc3ccccc3n2CC(O)Cn2nc(C)cc2C)cc1 (stereo not shown) | 4.62
CCOc1ccc(-c2cc(C(=O)N/N=C/c3ccc(O)cc3)c3ccccc3n2)cc1 | 4.93
CCN1CCN(C(=O)c2nn(C)c3c2CS(=O)(=O)c2ccccc2-3)CC1 | 12
CCN(CC(=O)Nc1ccccc1Br)Cc1nc2ccccc2c(=O)[nH]1 | -22.3
COc1ccc(Br)cc1C1Nc2cccc3cccc(c23)N1 | 20.2
O=C(NCC(c1cccnc1)N1CCN(c2ccc(F)cc2)CC1)OCc1ccccc1 (stereo not shown) | -56.8
Cc1cc(NC(=O)CSc2nc3c(sc4ccccc43)c(=O)n2CCc2ccccc2)n[nH]1 | -19.6
COc1ccc(C(=O)C2CCCN(Cc3cccn3-c3ccccn3)C2)c(C)c1 (stereo not shown) | -78.9
O=C(c1ccc(Br)o1)N1CCN(c2ccccc2F)CC1 | -4.94

SMILES | hERG current change (%, negative = inhibition) at 10uM [%]
CCCc1c(O)nc(SCC(=O)O)[nH]c1=O | 67.7
CN1CCN(NC(=O)c2cc(-c3ccccn3)nc3ccccc23)CC1 | 14
Cc1nn(CC(=O)Nc2ccc3c(c2)nc(CN2CCCC2)n3C)c(=O)c2ccccc12 | -13.4
Cc1ccc2nc(N(CCCN(C)C)C(=O)COc3ccc(Cl)cc3)sc2c1.Cl | -8.71
Cn1c(SCC(=O)Nc2ccc(F)cc2)nc2c(c1=O)SCC2 | -6.44
CN1CCN(C(=O)Nc2cccc(-c3ccccc3)c2)CC1 | -3.63
COc1cc(C2NCC(c3ccc(Cl)cc3Cl)c3c2[nH]c2ccccc32)cc(OC)c1OC.Cl (stereo not shown) | 7.58
COc1ccc(-c2cn(-c3ccccc3)c3[n+]2CCS3)cc1 | -38
O=C(c1ccco1)N1CCN(c2nnc(-c3ccccc3)c3ccccc23)CC1 | -75.8
CC(=O)Nc1cccc(N(C(=O)C2COc3ccccc3O2)C(C(=O)NC2CCCCC2)c2cn(C)nc2C)c1 (stereo not shown) | 24.1
Cc1cccc(NC(=S)N(CCCN2CCCC2)Cc2cccn2Cc2ccc(Cl)cc2)c1 | -71.8
CC(C)(C)CN1CCN(CC#Cc2ccccc2)CC1CCO (stereo not shown) | 0.803
CC(=O)N1CCN(c2ccccc2NC(=O)COc2ccccc2C)CC1 | -14
Cn1cccc1CC(=O)NNC(=O)Nc1cccc(Cl)c1 | 18.9
CCN(C(=O)COC(=O)c1ccc(C)c(S(=O)(=O)N2CCCCC2)c1)C1CCS(=O)(=O)C1 (stereo not shown) | -66.5
C=CCOC(=O)C1=C[C@@H](c2csc3ccccc23)[C@H](CCCO)[C@@H](OCC)O1 | -27.7
CCOC(=O)c1c(NC(=O)CSc2nc3ccccc3o2)sc(C)c1C | 19.4
COc1ccc(/C=C/C(=O)N2CCC(c3ccccc3)C2)cc1 (stereo not shown) | -47.4
Cc1ccc2[nH]c3c(=O)n(CCN4CCNCC4)cnc3c2c1 | 7.36
CSc1ccc(/C=N\NC(=O)CNc2ccc(C)cc2)cc1 | -2.08
COc1ccc(C(=O)COC(=O)CNC(=O)c2cccc(OC(F)F)c2)cc1 | -64.6

SMILES | hERG current change (%, negative = inhibition) at 10uM [%]
COc1cccc(OC)c1CN1CCCC(C(=O)c2cccc(Cl)c2)C1 (stereo not shown) | -69
CCCCOCCCNC(=O)Cc1cccs1 | 1.1
CCCCCn1c(N2CCN(c3cccc(Cl)c3)CC2)nc2c1c(=O)[nH]c(=O)n2C | -29.2
COc1cccc(NC(=S)N2CCN(c3ccc([N+](=O)[O-])cc3)CC2)c1 | -27.5
NC(=O)C1CCN(c2ccnc3cc(Cl)ccc23)CC1 | -51.6
CNS(=O)(=O)c1cccc(C(=O)NCC(c2cccs2)N(C)C)c1 (stereo not shown) | -5.25
COc1cc(OC)cc(-c2nnc(SCc3ccc(C(=O)O)cc3)o2)c1 | -71.6
Cc1ccc(NC(=O)CC2S/C(=N/N=C3/NC(=O)CS3)NC2=O)cc1 (stereo not shown) | 19.5
COc1ccc(S(=O)(=O)Nc2cccc(F)c2C)cc1C(=O)N1CCOCC1 | 6.33
CCCc1nnc(NC(=O)CC(C)c2ccccc2)s1 (stereo not shown) | 2.66
Clc1ccc(OCCCNCc2ccccc2)c2ccccc12.O=C(O)C(=O)O | -1.92
CCc1ccc2c(CN3CCN(Cc4ccccc4)CC3)cc(=O)oc2c1 | -79.7
Cc1ccc(S(=O)(=O)N2CCCC(C)C2)cc1 (stereo not shown) | 12.9
O=C(NCC(c1cccnc1)N1CCN(c2ccc(F)cc2)CC1)c1ccc(F)cc1 (stereo not shown) | -47.6
COc1ccc(C(=O)NCCN2C(=O)S/C(=C\c3cccnc3)C2=O)c(OC)c1OC | -9.86
COc1ccc(N2CCN(CCNC(=O)Nc3ccc(Cl)cc3)CC2)cc1 | -60.7
Cc1ccc(S(=O)(=O)NC(=O)Nc2ccc(C)cn2)cc1 | 14.6
O=C(NCc1csc(-c2ccccc2)n1)c1ccco1 | -40
COc1ccc(CCC(C)Nc2ccc(F)c(F)c2)cc1 (stereo not shown) | 5.47
